# Results: a collection of fitness landscapes (doi:10.1126/science.1257360)
# In all, about 140,000 sequences were measured (“enrichment ratio after two sorts for PhoP signalling”: median about 0, highest 2% from about 11 on). The list comes from a sample in which the highest values are over-represented; it also holds similar and randomly drawn sequences.
# B1: PhoQ; a variant is named by its letters at X, in order, P23837 (parent)
# chain: MKKLLRLFFPLSLRVRFLLATAAVVLVLSLAYGMVALIGYSVSFDKTTFRLLRGESNLFYTLAKWENNKLHVELPENIDKQSPTMTLIYDENGQLLWAQRDVPWLMKMIQPDWLKSNGFHEIEADVNDTSLLLSGDHSIQQQLQEVREDDDDAEMTHSVAVNVYPATSRMPKLTIVVVDTIPVELKSSYMVWSWFIYVLSANLLLVIPLLWVAAWWSLRPIEALAKEVRELEEHNRELLNPATTRELTSLVRNLNRLLKSERERYDKYRTTLTDLTHSLKTPLXXLQXXLRSLRSEKMSVSDAEPVMLEQISRISQQIGYYLHRASMRGGTLLSRELHPVAPLLDNLTSALNKVYQRKGVNISLDISPEISFVGEQNDFVEVMGNVLDNACKYCLEFVEISARQTDEHLYIVVEDDGPGIPLSKREVIFDRGQRVDTLRPGQGVGLAVAREITEQYEGKIVAGESMLGGARMEVIFGRQHSAPKDE
# Variants of: B1
# Test: enrichment ratio after two sorts for PhoP signalling (ratio (wild type AVST 3.29)); higher = more functional
# Settings: with PhoP (E. coli)
row,Variant,enrichment ratio
1,LLFG,≤ 0.25
2,YKSC,≤ 0.25
3,GCVC,≤ 0.25
4,HYNH,≤ 0.25
5,KADY,≤ 0.25
6,QSWG,18
7,QPWG,≤ 0.25
8,QSDS,20.8
9,QSDA,7.1
10,QADY,11.7
11,QSDK,≤ 0.25
12,QEDH,≤ 0.25
13,QSDH,18.9
14,QRWG,≤ 0.25
15,KSDH,≤ 0.25
16,QADS,3.89
17,QIRT,≤ 0.25
18,QYHW,≤ 0.25
19,CPHF,≤ 0.25
20,NKSG,≤ 0.25
21,VAGL,1.62
22,RRLA,≤ 0.25
23,QSGV,3.83
24,KNHV,≤ 0.25

row,Variant,enrichment ratio
1,QSAM,14.5
2,QSHF,9.45
3,QSHV,11.3
4,KSDI,≤ 0.25
5,QEAM,≤ 0.25
6,QPDI,≤ 0.25
7,QSHI,15.9
8,QSDI,14.8
9,KSHI,≤ 0.25
10,QAAM,≤ 0.25
11,SNHK,≤ 0.25
12,ELHR,≤ 0.25
13,RESM,≤ 0.25
14,NKRK,≤ 0.25
15,MWRP,≤ 0.25
16,GFQI,≤ 0.25
17,NFAP,≤ 0.25
18,QSRM,≤ 0.25
19,QSWA,14.9
20,QSPM,≤ 0.25
21,QSGM,21.6
22,QPWA,≤ 0.25
23,QSWM,11.9
24,QSWI,21.7

row,Variant,enrichment ratio
1,QSLA,≤ 0.25
2,QSGD,≤ 0.25
3,QSTH,≤ 0.25
4,QSCK,≤ 0.25
5,QRWA,≤ 0.25
6,WMFH,≤ 0.25
7,WHID,≤ 0.25
8,WSCR,≤ 0.25
9,TVMI,1.87
10,WGFP,≤ 0.25
11,HKEM,≤ 0.25
12,ESDT,≤ 0.25
13,QYWI,≤ 0.25
14,QENM,≤ 0.25
15,KSDY,≤ 0.25
16,QSDY,14.5
17,QSWY,7.32
18,QSHP,≤ 0.25
19,KSNM,≤ 0.25
20,QSTD,≤ 0.25
21,QSNM,13.1
22,QYMG,≤ 0.25
23,QSHQ,22.4
24,QYWG,16.3

row,Variant,enrichment ratio
1,HQNG,≤ 0.25
2,FDDI,≤ 0.25
3,SMYF,≤ 0.25
4,YYYI,≤ 0.25
5,FAGN,≤ 0.25
6,ICGK,≤ 0.25
7,IRTW,≤ 0.25
8,QPDM,≤ 0.25
9,QSWD,22.4
10,KSDM,≤ 0.25
11,FFDM,≤ 0.25
12,QRWD,≤ 0.25
13,QGGM,4.35
14,QSDM,13.7
15,QRHC,≤ 0.25
16,QPWD,≤ 0.25
17,QGDM,27.5
18,QVHC,≤ 0.25
19,QLHC,21.3
20,WGMH,≤ 0.25
21,ANRC,≤ 0.25
22,KGAG,≤ 0.25
23,TIPQ,≤ 0.25
24,PTHR,≤ 0.25

row,Variant,enrichment ratio
1,NEAL,≤ 0.25
2,MGAL,15.5
3,TGAL,15.9
4,TEAL,14.7
5,GGAL,4.27
6,KAAL,1.81
7,NAAL,≤ 0.25
8,QRAL,≤ 0.25
9,MEAL,8.16
10,TAAL,11.4
11,NGAL,≤ 0.25
12,RGAL,0.701
13,EAAP,≤ 0.25
14,LSEF,≤ 0.25
15,DGFG,≤ 0.25
16,EQRH,≤ 0.25
17,KHEV,≤ 0.25
18,INFP,≤ 0.25
19,TDLE,≤ 0.25
20,NRFY,≤ 0.25
21,VSYR,≤ 0.25
22,PTNE,≤ 0.25
23,FSIC,≤ 0.25
24,PHTQ,≤ 0.25

row,Variant,enrichment ratio
1,FFAL,≤ 0.25
2,QGAL,15.6
3,QAAL,3.3
4,LMWN,≤ 0.25
5,HINH,≤ 0.25
6,KPLN,≤ 0.25
7,TSWI,3.63
8,TSLN,16.9
9,KSLA,≤ 0.25
10,TSLA,16.6
11,TSLT,13.3
12,NSLN,≤ 0.25
13,TSLS,15.9
14,KSLS,≤ 0.25
15,KSLN,≤ 0.25
16,FSLT,7.83
17,FSLS,9.54
18,KSLT,≤ 0.25
19,YNRN,≤ 0.25
20,VLSY,0.334
21,DDLI,≤ 0.25
22,ARIV,≤ 0.25
23,HMEL,≤ 0.25
24,PRTC,≤ 0.25

row,Variant,enrichment ratio
1,INYQ,≤ 0.25
2,ICWY,≤ 0.25
3,RSTG,≤ 0.25
4,YLPW,≤ 0.25
5,WEVD,≤ 0.25
6,ANLP,≤ 0.25
7,GSGM,8.45
8,TPLF,≤ 0.25
9,GSFM,≤ 0.25
10,GNLF,6.83
11,GSLM,20.9
12,GSLF,11.4
13,KGAD,≤ 0.25
14,MQRI,≤ 0.25
15,EYAR,≤ 0.25
16,AEMF,≤ 0.25
17,AEIG,21.9
18,AEMT,5.41
19,AIYG,0.334
20,AEMS,31
21,AEHG,≤ 0.25
22,AEGG,≤ 0.25
23,ADYG,≤ 0.25
24,AEYG,36.3

row,Variant,enrichment ratio
1,AEEG,≤ 0.25
2,AEMG,14.3
3,QPAL,≤ 0.25
4,QTTM,≤ 0.25
5,SAVI,3.04
6,NWIW,≤ 0.25
7,RGNN,≤ 0.25
8,GTDL,≤ 0.25
9,AEGA,11
10,AGMA,5.7
11,AEMA,25.6
12,IMTE,≤ 0.25
13,PMNV,≤ 0.25
14,YHPY,≤ 0.25
15,TNGH,7.13
16,TASI,12.5
17,TATH,3.27
18,TATS,19.8
19,NASS,≤ 0.25
20,QRSI,≤ 0.25
21,TASS,13.4
22,KASS,1.62
23,TASK,0.795
24,TATC,7.1

row,Variant,enrichment ratio
1,KASI,≤ 0.25
2,NASI,≤ 0.25
3,QASI,12.8
4,MVMH,≤ 0.25
5,DHNH,≤ 0.25
6,TASC,12.7
7,NASC,≤ 0.25
8,KASC,≤ 0.25
9,NATG,≤ 0.25
10,KATG,≤ 0.25
11,TATG,18
12,FSNY,≤ 0.25
13,TWVT,≤ 0.25
14,GCMG,16.9
15,GCCG,18.1
16,GCCI,5.84
17,QCCG,≤ 0.25
18,GCIG,12.8
19,GCVG,≤ 0.25
20,GTIG,1.96
21,GQIG,23.8
22,GYIG,≤ 0.25
23,GNIG,1.98
24,GCGG,≤ 0.25

row,Variant,enrichment ratio
1,GQIV,0.651
2,LGAY,≤ 0.25
3,SVEV,≤ 0.25
4,YSQV,≤ 0.25
5,KMDL,≤ 0.25
6,NRSD,≤ 0.25
7,TNRT,≤ 0.25
8,FPTD,≤ 0.25
9,IEAY,≤ 0.25
10,MKTL,≤ 0.25
11,TKTL,16
12,AVEL,≤ 0.25
13,AHTL,6.56
14,AITL,24.3
15,AVTL,12.5
16,HKTL,≤ 0.25
17,AVWL,≤ 0.25
18,AETL,15.1
19,AMTL,4.39
20,MHYL,≤ 0.25
21,ALHS,≤ 0.25
22,THYA,≤ 0.25
23,TPED,≤ 0.25
24,WDQY,≤ 0.25

row,Variant,enrichment ratio
1,IFCF,≤ 0.25
2,AWTL,≤ 0.25
3,ANTL,12.9
4,VRTL,≤ 0.25
5,KKTL,≤ 0.25
6,AKTL,12.5
7,LLTL,≤ 0.25
8,KLTL,≤ 0.25
9,ASTL,20.2
10,ASEL,3.67
11,ADTL,≤ 0.25
12,ALTL,15.2
13,LLVY,≤ 0.25
14,YYRY,≤ 0.25
15,RSKL,≤ 0.25
16,EIAA,≤ 0.25
17,SNVV,7.87
18,ACTL,15.2
19,ACTK,4.69
20,AGAW,≤ 0.25
21,PHQA,≤ 0.25
22,GTCG,7.53
23,GNCW,≤ 0.25
24,GQCE,21.9

row,Variant,enrichment ratio
1,PNCG,≤ 0.25
2,NVCW,≤ 0.25
3,GVCW,11.5
4,GQCI,2.43
5,GQCS,4.33
6,GVCG,12.7
7,PWCG,≤ 0.25
8,GQCG,16.6
9,GQWG,≤ 0.25
10,TNLK,≤ 0.25
11,EITI,≤ 0.25
12,RPCA,≤ 0.25
13,WVGL,≤ 0.25
14,NTRE,≤ 0.25
15,RRCS,≤ 0.25
16,NLFK,≤ 0.25
17,SDVW,≤ 0.25
18,PHGP,≤ 0.25
19,TMGC,11.3
20,TMNK,≤ 0.25
21,FFGC,≤ 0.25
22,TMTC,13.5
23,QGGC,19.5
24,QPGC,≤ 0.25

row,Variant,enrichment ratio
1,TMNC,15.3
2,KMNC,≤ 0.25
3,KCGC,≤ 0.25
4,NHGC,≤ 0.25
5,TMPC,≤ 0.25
6,DMNC,≤ 0.25
7,EFVE,≤ 0.25
8,GASP,≤ 0.25
9,HAHN,≤ 0.25
10,NMLC,≤ 0.25
11,MIGC,41.4
12,VEGC,≤ 0.25
13,TMPP,≤ 0.25
14,TCGC,23.2
15,TMGA,17.5
16,DMLC,≤ 0.25
17,MEGC,≤ 0.25
18,GMGC,≤ 0.25
19,TMLC,13.8
20,TMGQ,5.04
21,MITC,≤ 0.25
